# Rows were chosen to be rich in hits. Some 3.1% of all compounds tested hit in one or more screens of this group.
# TRb SRC2 PPI = disrupts binding of human TR beta to SRC2; P10828; TRbeta-SRC2 peptide binding, fluorescence polarization; receptor liganded with 1 µM T3; Potency, µM (doses to about 106 µM), most hits filed as inhibitors; hit rate 0.065% among 280,000; AID 1469; also: nearly all actives have a fitted effect of over 50% in size
#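 Human TRb LBD (0.6 uM) plus Texas Red-labeled SRC2 peptide (20 nM), 1uM T3, 5% DMSO, 5 hr at ambient temperature. Decreased polarization (555/632 nm) flags inhibition; data normalized to free and bound peptide controls.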
# Tau fluor cs = counter-screen for tau fibril formation inhibitors | Potency, µM (titrated, usually from 57.7 µM) | tau K18 P301L Alexa594 fluorescence, heparin fibrillization | AID 1463 | hit rate 0.93% among 280,000; also: nearly all actives have a fitted effect of over 55% in size
#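 Human K18 P301L tau (15 uM unlabeled plus 0.24 uM Alexa 594-labeled, final) in 100 mM sodium acetate pH 7 was mixed with compound and 20 uM heparin and incubated 6 hr at 37 C.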
# GoLoco inh red = inhibitors of human Gai1-RGS12 GoLoco interaction (red fluorophore) | Potency, µM (titrated, usually from 61.6 µM), actives largely listed as inhibitors | hit rate 0.44% among 230,000 | P63096 | Gai1:RGS12 GoLoco peptide FP, rhodamine, 10 min; active = well fitted inhibition curve with a large enough effect, not every such curve was filed as active; inactive = no such curve, though single readings can be large or run the other way; also: nearly all actives have a fitted effect of over 30% in size
# Target sequence (P63096 whole entry, looked up): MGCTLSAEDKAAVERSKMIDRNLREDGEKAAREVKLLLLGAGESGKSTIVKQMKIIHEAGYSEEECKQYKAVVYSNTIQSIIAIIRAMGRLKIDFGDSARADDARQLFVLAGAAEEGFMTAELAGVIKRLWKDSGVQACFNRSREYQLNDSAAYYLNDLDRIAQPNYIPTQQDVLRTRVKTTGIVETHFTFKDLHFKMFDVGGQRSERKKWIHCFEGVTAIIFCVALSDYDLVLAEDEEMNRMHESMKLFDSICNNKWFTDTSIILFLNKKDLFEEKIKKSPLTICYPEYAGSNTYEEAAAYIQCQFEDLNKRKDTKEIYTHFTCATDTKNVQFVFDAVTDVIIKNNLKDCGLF
# Tau fibril FP = tau fibrillization inhibition (FP). Potency, µM (doses to about 57.7 µM), most hits filed as inhibitors. hit rate 0.39% among 280,000. K18 P301L tau heparin fibrillization, Alexa594 FP, 6 h. P10636; also: nearly all actives have a fitted effect of over 55% in size
# Target sequence (P10636 561-689 P618L limits assumed): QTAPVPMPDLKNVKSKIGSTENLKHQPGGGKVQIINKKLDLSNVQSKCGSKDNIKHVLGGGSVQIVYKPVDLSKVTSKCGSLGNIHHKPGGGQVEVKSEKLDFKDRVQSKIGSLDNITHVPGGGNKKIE
#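 Recombinant K18 P301L […], labeled with Alexa 594 at 0.24 uM over 15 uM unlabeled; heparin inducer 20 uM final; 37 C, 6 hr; FP endpoint.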
# Tau fibril ThT = tau fibrillization inhibition (ThT binding); P10636; recombinant tau K18 P301L (four-repeat tau fragment), heparin-induced fibrillization, ThT fluorescence; Potency, µM (doses to about 57.4 µM), actives largely listed as inhibitors; hit rate 2.1% among 270,000; AID 1460; also: nearly all actives have a fitted effect of over 55% in size
#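 In this qHTS, human K18 P301L tau is incubated with compound and heparin for 6 hr at 37 C, and Thioflavin T fluorescence then reports fibril load.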
# TR SRC2 fluor cs = alters Texas Red total fluorescence, flagging assay interference; TRb/SRC2 Texas Red total fluorescence interference; Potency, µM (top dose mostly 106 µM); hit rate 0.29% among 280,000; AID 1479; active = well fitted curve in either direction with a large enough effect; inconclusive = small, poorly fitted or top-dose-only effect
#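 Flags fluorescent or light-absorbing compounds by total fluorescence, S + 2P, at 555 nm excitation and 632 nm emission. Mixture: 20 nM Texas Red SRC2 peptide, 0.6 uM human TRb LBD, 1 uM T3, 5% DMSO; compound exposure 5 h at ambient temperature.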
# A number is an active result; – = inactive; ? = inconclusive; · = no result shown; ! = not active in a repeat; [ ] = another dose, or the depositor's remark. Unless noted, calls follow the shape of the dose curve; as a rule, active = well fitted curve in the direction sought with a large enough effect; inconclusive = small, poorly fitted or top-dose-only effect, or another doubt; inactive = no such curve, though single readings can be large; an effect the other way counts as inactive or inconclusive.
SMILES,TRb SRC2 PPI,Tau fluor cs,GoLoco inh red,Tau fibril FP,Tau fibril ThT,TR SRC2 fluor cs
Cc1cccc(Nc2nnc(-c3ccc(C)c(S(=O)(=O)N4CCN(C)CC4)c3)c3ccccc23)c1,–,–,·,–,–,–
Nc1cc([N+](=O)[O-])ccc1Nc1ccccc1,–,?,–,?,16µM,–
Cc1nnc(NCCc2ccccc2)n(N)c1=O,–,–,–,–,–,–
N#Cc1c(N)oc(-c2ccccc2)c1-c1ccccc1,–,–,–,–,–,–
Cc1[nH]c2ccccc2c1/C=C/c1nc2ccccc2c(=O)n1CCO,–,10µM[quencher],–,–,?,–
Cc1ccc(NC(=O)CCC(=O)N2CCSc3ccccc32)cc1,–,–,·,–,–,–
Cc1cccc(C(=O)Nc2sc3c(c2C(=O)Nc2ccccc2)CCC3)c1,–,–,·,–,–,–
O=C1NC(=Nc2ccc(O)cc2)S/C1=C/c1ccco1,–,?,–,–,?,–
O=C1c2ccccc2C(=O)C12OC2c1ccc(Cl)cc1 (centres undefined),–,–,–,?,3.2µM,–
COc1cc2[nH]c(=O)n(C3CCCCC3)c(=O)c2cc1OC,–,–,–,–,–,–
Cc1ccc(S(=O)(=O)Nc2cc(C)nn2-c2ccccc2)cc1,–,–,–,–,–,–
CC(=O)c1cccc(S(=O)(=O)N2CCC(C(=O)O)CC2)c1,–,–,–,–,–,–
COc1cc(/C=C/C(=O)N2CCC=CC2=O)cc(OC)c1OC,–,–,–,?,8.91µM,–
O=C(Nc1ccc(C2=NCCN2)cc1)c1ccc(C(=O)Nc2ccc(C3=NCCN3)cc2)c([N+](=O)[O-])c1,–,?,–,–,4.5µM,–
COc1ccccc1NS(=O)(=O)c1cccc(NC(=O)Nc2ccccc2)c1,–,?,–,?,–,–
Cc1nn(-c2ccccc2)c(N)c1C(O)(C(F)(F)F)C(F)(F)F,–,–,–,–,–,–
Cn1c(=O)c(NCCc2ccccc2)c2c3c(cccc31)C(=O)c1ccccc1-2,28.2µM,–,4.47µM,–,–,44.7µM[fluorescent]
Cc1cc(N)n2ncc(-c3ccc(Cl)cc3)c2n1,–,14µM[quencher],–,?,?,–
CC(=O)c1ccc(NC(=S)NCCc2cccc(Cl)c2)cc1,–,?,–,25.1µM,–,–
O=[N+]([O-])c1cc(C(F)(F)F)ccc1NCCc1c[nH]c2ccccc12,–,10µM[quencher],–,–,13µM,–
Nc1ccc2oc(-c3ccc4nc[nH]c4c3)nc2c1,–,?,–,–,14µM,–
O=C(N1CCCC1)C12CC3CCC(CC(C3)C1)C2,–,–,–,–,–,–
COc1cc(CNc2ccc(N3CCN(C(C)=O)CC3)cc2)ccc1OCc1ccc(F)cc1,–,–,–,–,?,–
COc1nc(-c2ccccc2)ccc1-c1noc(-c2ccco2)n1,–,–,3.55µM,?,?,–
CC(C)C(=O)N1CCN(c2ccc(NC(=O)c3ccc([N+](=O)[O-])o3)cc2Cl)CC1,–,–,–,–,?,–
SMILES,TRb SRC2 PPI,Tau fluor cs,GoLoco inh red,Tau fibril FP,Tau fibril ThT,TR SRC2 fluor cs
Cc1cccc(NC(=O)c2nc[nH]c2C(=O)N[C@@H](CC(C)C)C(=O)OCc2ccccc2)c1,–,?,–,25.1µM,–,–
COC(=O)c1ccc2c(c1)N(Cc1ccccc1F)C(=O)c1ccccc1S2=O (centres undefined),–,–,–,–,–,–
CC(=O)c1ccc(NC(=O)Nc2cccc(Cl)c2)cc1,–,14.1µM[quencher],–,20µM,?,–
COc1ccccc1N1CCN(/N=C/c2cc(OC)c(O)c(OC)c2)CC1,–,–,2.8µM,–,–,–
N#CC1=C(N)NC(SCC(=O)c2ccc(Br)cc2)=C(C#N)C12CCCCC2,–,12.6µM[quencher],–,?,?,–
Nc1cc([N+](=O)[O-])ccc1O,–,–,–,–,–,0.11µM![quencher]
Cc1cc(/C=C2\SC(=S)NC2=O)c(C)n1-c1ccccc1,–,?,–,?,7.1µM,–
Nc1nc(-c2ccccc2)c(-c2ccccc2)s1,–,?,–,–,–,–
COC(=O)CCCC1=CC2=CC(=O)C(C)(OC(=O)c3cccs3)C(=O)C2=CN1CCc1ccccn1 (centres undefined),–[11.2 µM],–[11.6 µM],–[14.2 µM],?,11µM!,–[11.2 µM]
O=c1c(Cl)c(O)c2cccc3c4ccccc4n1c23,–,?,–,?,14µM,–
O=C1C2=C(Nc3ccccc3SC2c2ccc(Cl)c(Cl)c2)c2ccccc21 (centres undefined),–,?,·,?,?,–
Cc1ccc(NC(=O)c2ccc(NCCN)c([N+](=O)[O-])c2)cc1Cl,–,?,–,–,13µM,–
COc1ccc(-n2c(C)cc(/C=N/Nc3nnc(C)n3N)c2C)cc1,–,–,–,?,28µM,–
C=C(C)C(=O)OC1(C(F)(F)F)Oc2cc(C)ccc2NC1=O (centres undefined),–,–,–,?,15.8µM,–
N#C/C(=C/c1ccc(Br)o1)C(N)=S,–,28µM[quencher],–,–,18µM,–
CCOc1ccc(NC2=C(OC)C(=O)c3ccccc3C2=O)cc1,–,?,–,?,10µM,–
CCOC(=O)CN1C(=O)C(O)(CC(=O)c2ccco2)c2ccccc21 (centres undefined),–,–,–,–,–,–
Nc1c(C(=O)Nc2ccc(S(=O)(=O)N3CCCC3)cc2)sc2nc3cc4c(cc3cc12)CCC4,–,?,–,?,?,–
COc1ccc(-c2cc(OC(=O)c3cccc(Cl)c3)c3c(C)oc(C)c3c(=O)c2)cc1OC,–,–,·,–,?,–
Cc1cccc(N=Nc2c(C)nn(-c3ccccc3)c2N)c1C,–,?,–,–,7.1µM,–
NS(=O)(=O)c1ccc(NC(=O)Nc2ccccc2)cc1,–,–,–,–,–,–
CCC(C)Sc1nc(O)cc(=O)[nH]1 (centres undefined),–,–,–,–,–,–
Cc1ccc(CSC2=NC(C)(C)Nc3ccccc32)c(C)c1,–,14µM[quencher],·,–,?,?
CC1=C(c2ccc(C(C)C)cc2)S(=O)(=O)N=C1N1CCC(C(=O)NCCc2ccco2)CC1,–,–,·,–,?,25µM[quencher]
COc1ccccc1C(O)(C(=O)NN(C)c1ccccc1)c1ccccc1OC,–,–,–,–,–,–
CC1=NC(=O)C(N=Nc2cccc(C(=O)O)c2)N1c1ccccc1 (centres undefined),–,–,20µM,–,16µM,–

# Source: PubChem (National Center for Advancing Translational Sciences (NCATS))
